According to PMC9838217, “Structure of SALL4 zinc finger domain reveals link between AT-rich DNA binding and Okihiro syndrome”:
Where a chain is given by its changes, count along the chain named.

Columns and labels:
Assay in all cases: HT-SELEX; high values mean tight binding
Conditions in all cases: protein: recombinant; vector His6-GST; dsDNA, one strand shown
SALL4 ZFC4 WT (HT-SELEX) = target: T1, SALL4 ZFC4 WT (HT-SELEX) (Mus musculus, UniProt Q8BX22 870-940)
T1 sequence: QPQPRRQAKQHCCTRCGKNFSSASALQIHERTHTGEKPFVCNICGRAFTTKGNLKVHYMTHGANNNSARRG
In short: (§1)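 In triplicate selections of up to 6 cycles, purified recombinant mouse SALL4 zinc finger cluster 4 (residues 870–940, 1 µg) was incubated 10 min at room temperature with library DNA (1.5 µg, then 200 ng) in 100 µl of 10 mM Tris–HCl pH 7.5, 50 mM NaCl, poly(dI-dC) and DTT, and complexes were captured on Ni2+ beads, washed and PCR-amplified. Sequencing was done on MiSeq with scanning for 6-mers. The binding signal is each canonical k-mer's read fraction, reported as fold change against the initial random library.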

[1] = target: T2, SALL4 ZFC4 R900W (HT-SELEX) (Mus musculus, UniProt Q8BX22 870-940, R900W)
T2 sequence: T1 sequence with R31W
In short: as §1

[2] = target: T3, SALL4 ZFC4 G921D (HT-SELEX) (Mus musculus, UniProt Q8BX22 870-940, G921D)
T3 sequence: T1 sequence with G52D
In short: as §1

Sequence	binding signal (SALL4 ZFC4 WT (HT-SELEX)) [fold-change vs cycle 0]	binding signal [1] [fold-change vs cycle 0]	binding signal [2] [fold-change vs cycle 0]
CACAAG	0.713 ± 0.0143	0.853 ± 0.0253	0.901 ± 0.0111
AATAAG	2.35 ± 0.133	2.15 ± 0.175	1.86 ± 0.227
AGGTCA	0.772 ± 0.0359	0.893 ± 0.023	0.972 ± 0.0353
CCCCTA	0.489 ± 0.0364	0.584 ± 0.015	0.638 ± 0.0291
GAAATA	2.68 ± 0.193	1.89 ± 0.115	1.72 ± 0.124
CCCTAC	0.441 ± 0.0346	0.512 ± 0.0309	0.603 ± 0.047
TGATCA	1.35 ± 0.0953	1.5 ± 0.0834	1.47 ± 0.128
ATGCTC	0.663 ± 0.0343	0.754 ± 0.0376	0.845 ± 0.0337
GACCAC	0.381 ± 0.00949	0.448 ± 0.0299	0.55 ± 0.0669
CTCCAA	0.746 ± 0.0518	0.878 ± 0.04	0.924 ± 0.0231
AAGGGA	0.928 ± 0.0784	1.09 ± 0.0682	1.03 ± 0.0363
AGCCCT	0.343 ± 0.0204	0.423 ± 0.0426	0.56 ± 0.0891
CACATG	0.752 ± 0.0217	0.8671 ± 0.00649	0.925 ± 0.0436
CGTCTC	0.379 ± 0.0073	0.467 ± 0.0242	0.574 ± 0.0434
TAACAA	2.11 ± 0.116	2.02 ± 0.138	1.81 ± 0.153
ACTAGT	1.33 ± 0.0473	1.52 ± 0.0779	1.37 ± 0.106
AAGTAA	2.17 ± 0.0689	2.26 ± 0.152	1.91 ± 0.204
CAGGTA	0.825 ± 0.0117	0.927 ± 0.0176	0.973 ± 0.0448
CACCAA	0.692 ± 0.0333	0.776 ± 0.0234	0.859 ± 0.0335
ACGTAT	1.2 ± 0.0268	1.28 ± 0.0492	1.23 ± 0.0551
AGTCGA	0.617 ± 0.0356	0.697 ± 0.0314	0.807 ± 0.0559
AGATTA	2.21 ± 0.147	2.14 ± 0.14	1.86 ± 0.198
TATCCA	1.41 ± 0.0597	1.44 ± 0.0638	1.34 ± 0.0962
ATTCTG	1.27 ± 0.0284	1.35 ± 0.0356	1.28 ± 0.0492
CAGATC	0.723 ± 0.0477	0.849 ± 0.0155	0.964 ± 0.0486
CTTTGA	1.2 ± 0.0763	1.36 ± 0.0716	1.33 ± 0.077
CTAGTA	1.34 ± 0.0412	1.54 ± 0.0865	1.39 ± 0.135
AACGCT	0.549 ± 0.0698	0.603 ± 0.0229	0.738 ± 0.0676
